Screening data from PubChem.
Shown are actives, neighbours in structure and some others; about 19% of the full set was active somewhere.
TDP1 cell CPT: qHTS for Inhibitors of human tyrosyl-DNA phosphodiesterase 1 (TDP1): qHTS in cells in presence of CPT. chicken DT40 Tdp1-/-;hTDP1 cells + 20 nM CPT, ATP luminescence, 48 h. actives 12% (n = 420,000). Potency, µM (top dose mostly 46.2 µM), for the others: at the top dose activity change, negative = growth inhibition, most hits filed as inhibitors; further: potency means the concentration at half of the fitted maximal effect; nearly all actives have a fitted effect of over 55% in size
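Cell growth measured by CellTiter-Glo luminescence after a minimum 48 h, 37 C compound exposure with 20 nM CPT in Tdp1-knockout DT40 cells stably expressing hTDP1, seeded 400/well; qHTS titration format.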
TDP1 cell noCPT: qHTS for Inhibitors of human tyrosyl-DNA phosphodiesterase 1 (TDP1): qHTS in cells in absence of CPT | DT40 Tdp1-/- hTDP1 cells, no CPT, ATP luminescence, 48 h | Potency, µM (doses to about 46.2 µM), without a hit: top-dose activity change, negative = growth inhibition, most hits filed as inhibitors | actives 15% (n = 420,000); further: potency means the concentration at half of the fitted maximal effect; nearly all actives have a fitted effect of over 55% in size
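No-CPT arm: Tdp1-/-;hTDP1 DT40 cells (400/well) plus compounds, incubated ≥48 hr at 37 °C. Readout CellTiter-Glo luminescence.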
HT1080 IDH1KD tx: qHTS for induction of synthetic lethality in tumor cells producing 2HG: qHTS for the HT-1080-IDH1KD cell line; HT-1080 IDH1 knockdown viability, ATP luminescence, 48 h; Potency, µM (titrated, usually from 46.1 µM), inactives show at the top dose activity, negative = toxicity, actives largely listed as cytotoxic; actives 2% (n = 360,000);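 further: potency means the concentration at half of the fitted maximal effect; 0% = DMSO wells and -100% = cell-free medium wells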
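HT-1080-IDH1KD cells (IDH1 knocked down), 750/well in RPMI with 5% FBS, treated with compound 48 h at 37 degrees C. Viability by CellTiter-Glo luminescence, normalised to DMSO and no-cell wells; concentration-response curves classed.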
HT1080NT lethal: qHTS for induction of synthetic lethality in tumor cells producing 2HG: qHTS for the HT-1080-NT fibrosarcoma cell line; HT-1080-NT fibrosarcoma viability, CellTiter-Glo ATP luminescence, 48 h; Potency, µM (doses to about 46.1 µM), inactives show top-dose activity, negative = less viability, most hits filed as cytotoxic; actives 1.6% (n = 360,000);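 further: NT is the 2HG producing partner of a matched IDH1 knockdown line; potency means the concentration at half of the fitted maximal effect; 0% = DMSO-treated cells and -100% = media-only wells without cells; nearly all actives have a fitted effect of over 55% in size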
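HT-1080-NT; 750 cells/well; 5% FBS RPMI; 48 h compound, 37 degrees C; CellTiter-Glo luminescence; curve fitting and curve-class assignment.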
ELG1 DNA repair: qHTS screen for small molecules that inhibit ELG1-dependent DNA repair in human embryonic kidney (HEK293T) cells expressing luciferase-tagged ELG1 | actives 2.3% (n = 330,000) | HEK293T ELG1-luciferase reporter, luminescence, 16 h; DNA damage induced by 5-fluorouridine | Potency, µM (top dose mostly 46.1 µM), without a hit: at the highest dose activity change, negative = inhibition, hits mostly inhibitors; further: potency means the concentration at half of the fitted maximal effect; nearly all actives have a fitted effect of over 55% in size
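Luminescence from the luciferase reporter, measured 30 min after ONE-Glo reagent at room temperature, was the read-out. Beforehand, 2,000 cells per well were exposed for 16 hr at 37 °C to 5-fluorouridine together with compound or vehicle.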
IL-1B inflam inh: qHTS for Inhibitors of Inflammasome Signaling: IL-1-beta AlphaLISA Primary Screen; THP-1 LPS/ATP IL-1B secretion, AlphaLISA, 16 h; hits give low values; activity change, % at 57.5 µM; actives 4.7% (n = 360,000); in the data active means activity change below about -50%; inconclusive means mostly about -30% to -49%
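THP-1 cells pretreated 1 hr with compounds (up to 57.5 uM final), then stimulated with LPS (250 ng/mL final) plus ATP (1.25 mM final); secreted IL-1B measured by AlphaLISA after 16 hr, decreased signal indicating inhibition.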
Active calls of the source: *; i = inactive; ? = inconclusive; / = no result given; [ ] = dose if it differs, or a comment. Unless noted, the call rests on the fitted dose curve; in most records, active means well fitted curve in the direction sought with a large enough effect; inconclusive means small, poorly fitted or top-dose-only effect, or another doubt; inactive means no such curve, though single readings can be large; an effect the other way counts as inactive or inconclusive. Unless noted, on the % scale 0 is the no-effect control and ±100 the full control effect.

SMILES	TDP1 cell CPT	TDP1 cell noCPT	HT1080 IDH1KD tx	HT1080NT lethal	ELG1 DNA repair	IL-1B inflam inh
O=C(c1cccn2c(=O)c3ccc(Cl)cc3nc12)N1CCN(Cc2ccc3c(c2)OCO3)CC1	?	18.4µM*	3.2%	9.6%	-4.7%	-25.8
CCCSc1nc2sc3c(c2c(=O)n1Cc1ccccc1)CC(C)(CC)OC3 (centres undefined)	18.4µM*	11.6µM*	/	/	/	/
O=C(CN1CCCc2ccccc21)N/N=C/c1ccc(O)cc1O	?	16.4µM*	?	?	?	102.2
CC(=O)N1N=C2c3ccccc3CCC2C1c1ccc(F)cc1 (centres undefined)	-27.1%	?	20.6µM*	?	?	/
NS(=O)(=O)c1cccc(NC(=O)COC(=O)CSCc2ccccc2)c1	-7.4%	0.0%	-3.2%	-8.2%	-5.3%	11.8
COC(=O)C1=CN(c2ccc(N3CCOCC3)cc2)C(N)=C(C#N)C1c1cccc(F)c1 (centres undefined)	?	8.2µM*	-12.0%	-24.2%	/	5.2
CCOC(=O)c1ccc(NC(=O)CSc2ccc(-c3ccccn3)nn2)cc1	20.6µM*	18.4µM*	?	?	-1.3%	59.5
COc1cc(F)ccc1-c1cc(C(=O)Nc2cc(OC)c(OC)c(OC)c2)[nH]n1	?	?	6.6%	6.2%	/	?
COc1ccccc1N1CCN(CC(O)c2c(C)[nH]c3ccccc23)CC1 (centres undefined)	?	16.4µM*	-18.0%	-13.1%	2.8%	-3.4
CC(CC(=O)Nc1cccc(S(=O)(=O)N2CCCCC2)c1)c1ccccc1 (centres undefined)	?	?	-1.5%	-0.9%	?	-3.4
Cc1ccc(CNc2ncnc3c2c(-c2ccccc2)cn3-c2ccccc2)cc1	?	-88.2%	/	/	/	/
O=C(Nc1ccccc1N1CCN(C(=O)c2ccccc2)CC1)c1cc(Br)ccc1Cl	18.4µM*	23.1µM*	-22.9%	-15.3%	?	-28.7
CC(C)Oc1ccc(Nc2ncnc3ccccc23)cc1	?	?	1.5%	-1.7%	?	-153.6*
CCOc1ccc(CN(C)C(=O)CN2C(=O)NC(c3ccccc3)(c3ccccc3)C2=O)cc1	?	?	?	?	-0.7%	-58.9*
CCN(CC)CCCNC(=O)C(C)n1nc(C)n2c(cc3occc32)c1=O (centres undefined)	-4.5%	-4.9%	/	/	/	/
CC(=O)Nc1nc(C)c(-c2csc(Nc3cccc(C(C)=O)c3)n2)s1	3.26µM*	5.17µM*	-4.3%	?	5.8µM*	-78.5*
Cc1cnc(CNc2ncnc3ccc(-c4cccc(NS(C)(=O)=O)c4)cc23)cn1	?	-13.2%	/	/	/	/
O=S(=O)(c1ccc(F)cc1)N(Cc1nc(-c2ccc(Cl)cc2)no1)C1CCCCC1	?	25.9µM*	/	/	/	/
O=S(=O)(c1cccc(F)c1)N1CCN(C(=S)NCC2CCCO2)CC1 (centres undefined)	-13.9%	-4.8%	-2.2%	-1.9%	-0.4%	0.0
COc1ccc(C2=Nc3ccccc3N(C(=O)Cc3cc(OC)cc(OC)c3)C2C(=O)NC(C)(C)C)cc1 (centres undefined)	18.4µM*	-85.3%	-0.1%	-4.6%	/	-16.9
CCc1nc2c(OCc3ccc(Cl)cc3Cl)cccn2c1N(C)C(=O)C1CC1	?	?	-20.3%	?	/	-11.7
CCOc1ccc(-c2noc(CCC(=O)NC3CCCCC3)n2)cc1OC	1.6%	-12.9%	9.8%	6.5%	?	-20.5
CCn1c(-c2ccccc2F)nc2cc(C(=O)NCC3CCOCC3)cc(NC(C)=O)c21	23.1%[9.04 µM]	-21.5%	/	/	/	/
COc1ccccc1NC(=O)CSc1ccc(-c2ccccn2)nn1	?	?	?	-3.0%	-1.1%	i
CC(=O)c1ccc(OCc2cc(C(=O)NCCc3ccc(Cl)cc3)no2)cc1	0.8%	7.3%	15.6%	4.6%	?	0.0
SMILES	TDP1 cell CPT	TDP1 cell noCPT	HT1080 IDH1KD tx	HT1080NT lethal	ELG1 DNA repair	IL-1B inflam inh
O=C(NCCC(=O)N1CCC2(CC1)NCCc1[nH]cnc12)c1ccc(F)c(F)c1	-11.7%	4.6%	-1.7%	-1.3%	9.6%	5.1
CCOc1cc(C#N)c(NC(=O)c2ccnn2C)cc1OCC	-8.5%	-12.9%	-8.7%	-8.0%	?	-16.4
CCOc1ccccc1NC(=O)c1ccc(F)c(S(=O)(=O)N2CCC3(CC2)OCCO3)c1	-17.0%	-23.5%	-3.3%	0.8%[9.24 µM]	20.6µM*	-16.4
CCN(c1ccccc1)S(=O)(=O)c1ccc(C(=O)Nc2ncccc2O)cc1	?	?	-3.3%	-1.2%	-3.2%	0.0
N#Cc1ccc(OCCN2CCc3ccccc3C2)cc1	-19.9%	-22.3%	-4.1%	-1.2%	/	-9.5
COc1ccc2cc(C(N)=O)/c(=N\NC(=O)c3ccccc3)oc2c1	?	?	-8.3%	-1.0%	?	?
CCCOc1ccc(/C=C/C(=O)OCC(=O)N(C)c2c(N)n(Cc3ccccc3)c(=O)[nH]c2=O)cc1OCC	?	16.4µM*	-2.7%	1.6%	-28.1%	4.8
O=C1N=C(N2CCN(c3ccccc3)CC2)S/C1=C/c1cccs1	-20.1%	?	-14.6%	-17.6%	?	-58.2*
CCN(CC)CCOC(=O)/C=C/c1ccccc1	-11.3%	-1.3%	0.5%	1.3%	29.1%	-5.5
Cc1cccc2cc(C#N)c(N3CCN(C)CC3)nc12	?	25.9µM*	?	-22.3%	-1.0%	-27.9
O=C(NCCc1ccccc1)c1ccc(Cn2c(SCc3ccccc3F)nc3cccnc32)cc1	16.4µM*	18.4µM*	/	/	/	/
CCN(CC)S(=O)(=O)c1ccc2c(c1)nc(CCC(=O)Nc1ccccc1Cc1ccccc1)n2CC	20.6µM*	23.1µM*	-27.4%	-7.6%	-15.5%	-13.9
COc1cc(C(=S)N2CCCC2)ccc1OCc1ccccc1	1.2%	?	-3.6%	-0.6%	?	-3.4
Cc1cc(Br)c(NC(=O)COC(=O)C2CCCCC2)c(Br)c1	3.6%	6.1%	4.5%	10.8%	?	0.0
